Reference: PubChem BioAssay (EPA / NIEHS)
Records with an inconclusive call do not appear. The source made the active and inactive calls. The calls were made as follows: active = hit-call score of the fitted dose curve at least 0.9, where 1 is the maximum; inconclusive = response in the unintended direction; inactive = score below 0.9.

read-out: not listed separately; assay: CLD_ACTIN_48hr: CellzDirect (CLD) Gene Expression Assay for Baseline Control (Actin) at 48 hours (AID 2283702)
Procedure, shortened: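 Primary human hepatocytes (two donor preparations) dosed daily for two days with ToxCast chemicals at multiple concentrations versus 0.2% DMSO vehicle; harvested at 48 h. Actin mRNA measured as a background control by quantitative nuclease protection assay with chemiluminescence.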

Broad substrate specificity ATP-binding cassette transporter ABCG2 (Homo sapiens), sequence (Q9UNQ0 whole entry, looked up): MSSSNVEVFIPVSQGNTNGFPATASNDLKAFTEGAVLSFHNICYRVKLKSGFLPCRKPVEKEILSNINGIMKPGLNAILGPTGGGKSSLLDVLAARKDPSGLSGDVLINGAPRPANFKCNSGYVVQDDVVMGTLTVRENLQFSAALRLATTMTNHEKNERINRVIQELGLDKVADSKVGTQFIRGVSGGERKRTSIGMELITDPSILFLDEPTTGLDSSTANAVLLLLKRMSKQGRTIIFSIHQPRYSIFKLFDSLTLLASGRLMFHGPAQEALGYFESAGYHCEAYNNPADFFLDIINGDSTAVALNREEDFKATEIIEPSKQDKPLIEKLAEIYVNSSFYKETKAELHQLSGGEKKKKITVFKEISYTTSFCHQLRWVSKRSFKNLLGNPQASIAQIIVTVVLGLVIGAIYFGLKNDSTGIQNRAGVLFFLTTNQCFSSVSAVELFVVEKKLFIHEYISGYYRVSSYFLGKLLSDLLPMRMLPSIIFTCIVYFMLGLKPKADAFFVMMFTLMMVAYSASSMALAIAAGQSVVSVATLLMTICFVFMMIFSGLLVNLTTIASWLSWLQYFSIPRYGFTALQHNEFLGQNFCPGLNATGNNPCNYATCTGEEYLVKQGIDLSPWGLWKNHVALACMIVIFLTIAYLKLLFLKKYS

SMILES | outcome
CCc1cccc(CC)c1N(COC)C(=O)CCl | inactive
COP(=O)(OC)SCn1c(=O)oc2cc(Cl)cnc21 | inactive
CON=C(C(=O)OC)c1ccccc1CON=C(C)c1cccc(C(F)(F)F)c1 | inactive
CNC(=O)ON=C(SC)C(=O)N(C)C | inactive
O=c1ccc(=O)[nH][nH]1 | inactive
CN1COCN(Cc2cnc(Cl)s2)C1=N[N+](=O)[O-] | inactive
C[N+]1(C)CCCCC1 | inactive
COc1cc(OC)nc(Sc2cccc(Cl)c2C(=O)O)n1 | inactive
CCCCOC(=O)[C@@H](C)Oc1ccc(Oc2ccc(C#N)cc2F)cc1 | inactive
CC(=NC#N)N(C)Cc1ccc(Cl)nc1 | inactive
COc1ccc(C(=CC(=O)N2CCOCC2)c2ccc(Cl)cc2)cc1OC | inactive
CC(C)N(C(=O)SCC(Cl)=C(Cl)Cl)C(C)C | inactive
C=C(C)[C@H]1Cc2c(ccc3c2O[C@@H]2COc4cc(OC)c(OC)cc4[C@@H]2C3=O)O1 | inactive
CC(C)=CC1C(C(=O)OCN2C(=O)C3=C(CCCC3)C2=O)C1(C)C (stereo unspecified) | inactive
C[Si](Cn1cncn1)(c1ccc(F)cc1)c1ccc(F)cc1 | inactive

read-out: xenobiotic metabolism (CYP1A2), CYP1A2 (gene 1544); assay: CLD_CYP1A2_48hr: CellzDirect (CLD) Gene Expression Assay for xenobiotic metabolism (CYP1A2) at 48 hours (AID 2283703)
Procedure, shortened: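 Primary human hepatocytes from two donor preparations were dosed daily for two days at multiple concentrations in 0.2% DMSO vehicle. CYP1A2 mRNA was measured at 48 hours by chemiluminescent quantitative nuclease protection assay, with gain of signal fitted versus DMSO and cytotoxicity annotated from morphology.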

SMILES | outcome | AC50
CCc1cccc(CC)c1N(COC)C(=O)CCl | inactive | –
CCNc1nc(Cl)nc(NC(C)(C)C#N)n1 | inactive | –
CCOP(=S)(OCC)Oc1ccc2c(C)c(Cl)c(=O)oc2c1 | – | 0.414 µM (active)
COP(=O)(OC)SCn1c(=O)oc2cc(Cl)cnc21 | inactive | –
CON=C(C(=O)OC)c1ccccc1CON=C(C)c1cccc(C(F)(F)F)c1 | inactive | –
CCOP(=O)(NC(C)C)Oc1ccc(SC)c(C)c1 (stereo unspecified) | – | 5.87 µM (active)
CNC(=O)ON=C(SC)C(=O)N(C)C | inactive | –
CCc1cccc(C)c1N(C(=O)CCl)C(C)COC (stereo unspecified) | inactive | –
CN1COCN(Cc2cnc(Cl)s2)C1=N[N+](=O)[O-] | inactive | –
C[N+]1(C)CCCCC1 | inactive | –
CCOP(=S)(OCC)OC(Cl)C(Cl)(Cl)Cl (stereo unspecified) | – | 9.25 µM (active)
CN(C)C(=O)Nc1cccc(C(F)(F)F)c1 | – | 1.96 µM (active)
COc1cc(OC)nc(Sc2cccc(Cl)c2C(=O)O)n1 | inactive | –
CCOP(=S)(Oc1cnc(C(C)(C)C)nc1)OC(C)C (stereo unspecified) | – | 2.68 µM (active)
CCCCOC(=O)[C@@H](C)Oc1ccc(Oc2ccc(C#N)cc2F)cc1 | inactive | –
CCC(=NOC/C=C/Cl)C1=C(O)CC(C2CCOCC2)CC1=O (stereo unspecified) | inactive | –
CCOP(=S)(OCC)Oc1cc(C)nc(C(C)C)n1 | – | 2.77 µM (active)
CC(=NC#N)N(C)Cc1ccc(Cl)nc1 | inactive | –
CCC(=O)Nc1ccc(Cl)c(Cl)c1 | – | 4.67 µM (active)
CC(C)N(C(=O)SCC(Cl)=C(Cl)Cl)C(C)C | inactive | –
CCCCOC(=O)c1ccccc1C(=O)O | inactive | –
Cc1cc(C2CC2)nc(Nc2ccccc2)n1 | – | 3.97 µM (active)
CCCSP(=O)(OCC)Oc1ccc(Br)cc1Cl (stereo unspecified) | – | 4.26 µM (active)
CNc1cnn(-c2cccc(C(F)(F)F)c2)c(=O)c1Cl | – | 5.39 µM (active)
CCOP(=O)(OCC)Oc1cc(C)nc(C(C)C)n1 | – | 11.6 µM (active)
C#CC(C)(C)NC(=O)c1cc(Cl)cc(Cl)c1 | – | 0.348 µM (active)
COc1cccc(C(=O)NN(C(=O)c2cc(C)cc(C)c2)C(C)(C)C)c1C | – | 20 µM (active)
CSc1nnc(C(C)(C)C)c(=O)n1N | – | 2.97 µM (active)
CCOP(=S)(OCC)Oc1ccc([N+](=O)[O-])cc1 | – | 2.97 µM (active)
C[Si](Cn1cncn1)(c1ccc(F)cc1)c1ccc(F)cc1 | – | 1.89 µM (active)

read-out: Broad substrate specificity ATP-binding cassette transporter ABCG2 (Homo sapiens) (UniProt Q9UNQ0); assay: CLD_ABCG2_48hr: CellzDirect (CLD) Gene Expression Assay for ABC Transporter (ABCG2) at 48 hours (AID 2283704)
Procedure, shortened: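 Primary human hepatocytes from two donors, dosed daily for 2 days, 0.2% DMSO vehicle, several concentrations. ABCG2 mRNA at 48 h by qNPA chemiluminescence, gain fitted versus DMSO; cytotoxicity flagged by morphology.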

SMILES | outcome
COP(=O)(OC)SCn1c(=O)oc2cc(Cl)cnc21 | inactive
C[N+]1(C)CCCCC1 | inactive
CCCSP(=O)(OCC)Oc1ccc(Br)cc1Cl (stereo unspecified) | inactive

read-out: xenobiotic metabolism (CYP1A1), CYP1A1 (gene 1543); assay: CLD_CYP1A1_48hr: CellzDirect (CLD) Gene Expression Assay for xenobiotic metabolism (CYP1A1) at 48 hours (AID 2283705)
Procedure, shortened: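 Primary human hepatocytes from two donors dosed daily for two days at multiple concentrations, 0.2% DMSO vehicle; CYP1A1 mRNA induction at 48 h by qNPA chemiluminescence. Cytotoxicity noted by phase-contrast morphology.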

SMILES | outcome
COP(=O)(OC)SCn1c(=O)oc2cc(Cl)cnc21 | inactive
CN1COCN(Cc2cnc(Cl)s2)C1=N[N+](=O)[O-] | inactive
CC(=NC#N)N(C)Cc1ccc(Cl)nc1 | inactive
CC(C)N(C(=O)SCC(Cl)=C(Cl)Cl)C(C)C | inactive
Cc1cc(C2CC2)nc(Nc2ccccc2)n1 | inactive

read-out: alkyl and aryl transferase (GSTA2), GSTA2 (gene 2939); assay: CLD_GSTA2_48hr: CellzDirect (CLD) Gene Expression Assay for alkyl and aryl transferase (GSTA2) at 48 hours (AID 2283708);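 also: active means mRNA induction above DMSO vehicle baseline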
Procedure, shortened: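 Primary human hepatocytes dosed daily for two days (0.2% DMSO vehicle), harvested at 48 h. GSTA2 mRNA induction measured by quantitative nuclease protection assay with chemiluminescent imaging, fitted for gain of signal relative to DMSO.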

SMILES | outcome
CCc1cccc(C)c1N(C(=O)CCl)C(C)COC (stereo unspecified) | inactive
C[N+]1(C)CCCCC1 | inactive
CC(C)=CC1C(C(=O)OCN2C(=O)C3=C(CCCC3)C2=O)C1(C)C (stereo unspecified) | inactive
CCOP(=O)(OCC)Oc1cc(C)nc(C(C)C)n1 | inactive
C#CC(C)(C)NC(=O)c1cc(Cl)cc(Cl)c1 | inactive

read-out: glucuronosyltransferase (UGT1A1), UGT1A1 (gene 54658); assay: CLD_UGT1A1_48hr: CellzDirect (CLD) Gene Expression Assay for glucuronosyltransferase (UGT1A1) at 48 hours (AID 2283709);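 also: actives increase expression relative to DMSO so potency refers to induction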
Procedure, shortened: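 Human primary hepatocytes dosed daily for two days (0.2% DMSO vehicle), harvested at 48 h. UGT1A1 mRNA induction measured by quantitative nuclease protection assay with chemiluminescence; gain of signal versus DMSO; cytotoxicity flagged from morphology.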

SMILES | outcome | AC50
CCc1cccc(CC)c1N(COC)C(=O)CCl | inactive | –
CCNc1nc(Cl)nc(NC(C)(C)C#N)n1 | inactive | –
CCOP(=S)(OCC)Oc1ccc2c(C)c(Cl)c(=O)oc2c1 | inactive | –
COP(=O)(OC)SCn1c(=O)oc2cc(Cl)cnc21 | inactive | –
CON=C(C(=O)OC)c1ccccc1CON=C(C)c1cccc(C(F)(F)F)c1 | inactive | –
CCOP(=O)(NC(C)C)Oc1ccc(SC)c(C)c1 (stereo unspecified) | inactive | –
O=C(O)c1cc(Oc2ccc(C(F)(F)F)cc2Cl)ccc1[N+](=O)[O-] | inactive | –
CNC(=O)ON=C(SC)C(=O)N(C)C | inactive | –
CCc1cccc(C)c1N(C(=O)CCl)C(C)COC (stereo unspecified) | inactive | –
C[N+]1(C)CCCCC1 | inactive | –
CCOP(=S)(OCC)OC(Cl)C(Cl)(Cl)Cl (stereo unspecified) | – | 4.19 µM (active)
CN(C)C(=O)Nc1cccc(C(F)(F)F)c1 | inactive | –
COc1cc(OC)nc(Sc2cccc(Cl)c2C(=O)O)n1 | inactive | –
CCOP(=S)(Oc1cnc(C(C)(C)C)nc1)OC(C)C (stereo unspecified) | – | 0.439 µM (active)
CCCCOC(=O)[C@@H](C)Oc1ccc(Oc2ccc(C#N)cc2F)cc1 | inactive | –
CCC(=NOC/C=C/Cl)C1=C(O)CC(C2CCOCC2)CC1=O (stereo unspecified) | inactive | –
CCOP(=S)(OCC)Oc1cc(C)nc(C(C)C)n1 | inactive | –

SMILES | outcome | AC50
CC(=NC#N)N(C)Cc1ccc(Cl)nc1 | inactive | –
COc1ccc(C(=CC(=O)N2CCOCC2)c2ccc(Cl)cc2)cc1OC | inactive | –
CCC(=O)Nc1ccc(Cl)c(Cl)c1 | inactive | –
CC(C)N(C(=O)SCC(Cl)=C(Cl)Cl)C(C)C | inactive | –
CCCCOC(=O)c1ccccc1C(=O)O | inactive | –
Cc1cc(C2CC2)nc(Nc2ccccc2)n1 | inactive | –
C=C(C)[C@H]1Cc2c(ccc3c2O[C@@H]2COc4cc(OC)c(OC)cc4[C@@H]2C3=O)O1 | inactive | –
CCCSP(=O)(OCC)Oc1ccc(Br)cc1Cl (stereo unspecified) | – | 20 µM (active)
CNc1cnn(-c2cccc(C(F)(F)F)c2)c(=O)c1Cl | inactive | –
CC(C)=CC1C(C(=O)OCN2C(=O)C3=C(CCCC3)C2=O)C1(C)C (stereo unspecified) | inactive | –
CCOP(=O)(OCC)Oc1cc(C)nc(C(C)C)n1 | inactive | –
C#CC(C)(C)NC(=O)c1cc(Cl)cc(Cl)c1 | – | 6.38 µM (active)
COc1cccc(C(=O)NN(C(=O)c2cc(C)cc(C)c2)C(C)(C)C)c1C | – | 8.82 µM (active)
CSc1nnc(C(C)(C)C)c(=O)n1N | inactive | –
CCOP(=S)(OCC)Oc1ccc([N+](=O)[O-])cc1 | – | 2.67 µM (active)
C[Si](Cn1cncn1)(c1ccc(F)cc1)c1ccc(F)cc1 | inactive | –
